Laboratory results as given in PubChem BioAssay AID1578 (Sanford-Burnham Center for Chemical Genomics, 2009).
Out of some 290,000 compounds screened, about 3,000 (1%) were called active. Shown is part of a subset that was picked to be rich in actives. Values without a mark were called inactive. Cut-off read from the data, not from the text of the source: active = inhibition mostly above about 36% (no sharp cut-off); inactive = mostly below about 34%.

Assay: NOD1 signaling inhibitors, primary screen, cell-based, luminescence, uHTS (AID 1578);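 note: HEK-293T reporter cells stimulated with the NOD1 agonist gamma-tri-DAP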
Conditions: NOD1-driven NF-kB luciferase reporter cells, at 4 µM, active compounds read high

SMILES	inhibition
N#C/C(=C(/O)COC(=O)CCc1ccc(S(=O)(=O)N2CCOCC2)cc1)c1nc2ccccc2[nH]1	93.4% (active)
C=CCn1cc(C(=O)OCC)c(=O)c2cc(F)c(F)cc21	2.3%
COc1ccccc1N1CCN(C(=O)C2CC=CCC2C(=O)O)CC1 (stereo not drawn)	-7.7%
Cc1cccc(NC(=S)NCCC(C)C)c1	69.1% (active)
Cc1cc(C)n(-c2nc3c(c(=O)[nH]c(=O)n3C)n2C(C)C)n1	5.7%
CCOC(=O)Cc1c(C)nc2c(-c3cccc(Br)c3)c[nH]n2c1=O	69.7% (active)
COc1ccc(NC(=O)C(NC(=O)c2ccc(=O)[nH]c2)c2ccccc2)cc1 (stereo not drawn)	-7.3%
C/C(=N\Nc1ccc(S(=O)(=O)Nc2ccccc2)cc1[N+](=O)[O-])c1ccncc1	34.7%
CCN(CC)C(=S)SC1=CCS(=O)(=O)C1	-17.5%
O=c1ccc(-c2ccccc2)n[nH]1	-29%
Cc1cc(C(=O)CCl)c(C)n1-c1cccc([N+](=O)[O-])c1	77.4% (active)
O=C(Nc1nnc(C(F)(F)F)s1)c1ccc(Br)s1	84% (active)
O=C1c2ccccc2C(=O)C2OC12 (stereo not drawn)	70.9% (active)
CC(=O)Nc1ccc(OC(=O)c2cc3cc(Br)ccc3oc2=O)cc1	7.6%
CC(=O)N1CCN(c2ccccc2NC(=O)c2ccc(C#N)cc2F)CC1	2.6%
CC(=O)Nc1ccc(S(=O)(=O)Nc2ccn(Cc3ccccc3Cl)n2)cc1	-42.3%
CCOC(=O)c1ccc(-n2c(C)ccc2C)cc1	-10.6%
CCOC(=O)c1c(C)sc2c1N(C(=O)CN(CC)CC)c1cc(Cl)ccc1S2	-0.4%
Cn1c(O)c(C2=c3ccccc3=NC2=O)[nH]c1=S	7.1%
Cc1ccc(OCC(O)CNC2CCCC2)c(C)c1 (stereo not drawn)	0%
O=C(CCCN1C(=O)/C(=C/c2ccccc2Cl)SC1=S)N1CCCC1	18.8%

SMILES	inhibition
O=c1/c(=C/c2ccccn2)sc2nc3ccccc3n12	-98.1%
CCOc1ccc2c(c1)C(C)=CC(C)(C)N2S(=O)(=O)c1ccc(C)cc1	-31.4%
Nc1nc(SCC(=O)N2CCCCC2)[nH]c(=O)c1NC(=O)c1cccs1	-15.7%
C=CCn1c(C)cc(C2=NNC(=NC(C)(C)C)SC2)c1C	65%
C=C(C(=O)c1ccccc1)C(c1ccccc1)C(C)C(=O)c1ccccc1 (stereo not drawn)	44.3%
O=C(N/N=C/c1ccc(OC(=O)c2cccc(F)c2)cc1)c1cccnc1	-21%
O=C(Nc1nc(-c2cccs2)cs1)c1ccc(Cl)s1	-18.7%
CCOc1cc2[nH]c(=O)n(CCCN3CCCC3=O)c(=O)c2cc1OCC	0.4%
O=C(O)c1cccc(NC(=S)N/N=C/c2cccc(O)c2)c1	-6.8%
S=C(NCc1ccco1)N1CCN(Cc2ccco2)CC1	-6.3%
CN(c1ccccc1)S(=O)(=O)c1ccc(Cl)c(C(=O)Nc2ccc(N3CCOCC3)cc2)c1	-13%
CCOc1ccc(OCc2ccc(C(=O)N/N=C(\C)c3ccccn3)cc2)cc1	91.6% (active)
COc1ccc(-c2cc(=O)oc3cc(OC(=O)C4CCCCC4)ccc23)cc1	87.8% (active)
Cn1ncnc1SCc1cn2cccnc2n1	-16.1%
CCCCc1oc2ccccc2c1C(=O)c1cc(I)c(OCCN(CC)CC)c(I)c1	-7.6%
CCOc1ccc(NC(=S)Nc2ccc(F)cc2)cc1	2.3%
O=C(NCC1CCCO1)c1ccc(Oc2ccc([N+](=O)[O-])cc2Cl)cc1 (stereo not drawn)	13.6%
CC1=CC(=C2C(=O)c3ccccc3C2=O)C=C(C)O1	-62.6%
Nc1nc(=S)[nH]c2c1C1(CCCC1)Cc1ccccc1-2	14.3%
CC(=O)Nc1ccc(S(=O)(=O)N2CCCC2C(=O)Nc2ccc3c(c2)OCCO3)cc1 (stereo not drawn)	-17.3%
Cc1cc(=O)[nH]c(N=N/C(=N/Nc2ccc(O)cc2)c2ccccc2)n1	105% (active)

SMILES	inhibition
CC(C)(CO)N=Cc1c(O)[nH]c2ccccc12	-14.8%
CCCS(=O)(=O)N1CCCC(C(=O)Oc2ccc(OC)cc2)C1 (stereo not drawn)	-5.5%
CCn1c2ccccc2c2cc(/C=N/NC(=O)c3ccccc3)ccc21	41.4%
CC(C)c1cccc(C(C)C)c1NC(=O)CCl	68.4% (active)
Cc1ccc(OCC(=O)Nc2cccc(S(=O)(=O)NC3=NCCCCC3)c2)cc1C	-93%
COc1cccc(-c2cc(C(F)(F)F)nc(-n3cccn3)n2)c1	-19.7%
COc1ccc(CCn2c(C)c(C(C)=O)c(C(C)=O)c2C)cc1OC	-23.3%
Cc1cc(C)c(OCCCCn2cnc3ccccc3c2=O)c(C)c1	12.5%
O=C(c1nc2ccc(Cl)cn2c1CN1CCC[C@H]1CO)N1CCCCCCC1	-22%
COP(=O)(OC)C(Nc1ccc([N+](=O)[O-])cc1)c1ccccc1 (stereo not drawn)	-11.2%
COC(=O)Cc1c(C)c2ccc(OC3CCCCC3=O)c(C)c2oc1=O (stereo not drawn)	-8.8%
CN(c1ccccc1)S(=O)(=O)c1ccc(Cl)c(C(=O)Nc2nc3ccccc3[nH]2)c1	3.8%
CN1CCN(c2nc(-c3ccccc3)cc(C(F)(F)F)n2)CC1	-26.3%
Cc1[nH]nc(SCC(=O)Nc2cccc(O)c2)c1[N+](=O)[O-]	-37.4%
Cc1ccc(C(=O)/C=C/c2ccccc2)o1	-0.9%
CCOC(=O)c1nnc2cc(-c3ccccc3)nn2c1C	-32.6%
CC(=O)c1cccc(NC(=O)C2C(c3ccccc3)C2(Cl)Cl)c1 (stereo not drawn)	-15.1%
Cc1ccc([N+](=O)[O-])cc1N(CC(=O)NCC1CCCO1)S(C)(=O)=O (stereo not drawn)	60.2% (active)
O=C1c2cccc3cc([N+](=O)[O-])cc(c23)C(=O)N1/N=C/c1ccc(O)cc1O	8.5%
Cc1noc(C)c1C(=O)OCC(=O)Nc1ccccc1Oc1ccccc1	-14%
O=[N+]([O-])c1cccc(-c2nc(-c3ccccc3)c(-c3cccs3)[nH]2)c1	-1.1%
